In PubChem BioAssay:
Active and inactive are the calls of the source. The rule behind the calls is not given here.

Assays:
[1] = test system: Botulinum neurotoxin type F light chain protease (Clostridium botulinum); assay: Botulinum neurotoxin type F light chain protease inhibition, multiplex microsphere flow cytometry, validation set (AID 588459); conditions: multiplex microsphere protease substrate cleavage assay, at 10 µM, hits give high values
[2] = biological target: Botulinum neurotoxin type A (Clostridium botulinum) (UniProt P0DPI0); assay: BoNT/A light chain protease inhibitors, biochemical, multiplex microsphere flow cytometry, validation set (AID 588460); conditions: at 10 µM, hits give high values
Chain of Botulinum neurotoxin type A (Clostridium botulinum) (P0DPI0 whole entry, looked up): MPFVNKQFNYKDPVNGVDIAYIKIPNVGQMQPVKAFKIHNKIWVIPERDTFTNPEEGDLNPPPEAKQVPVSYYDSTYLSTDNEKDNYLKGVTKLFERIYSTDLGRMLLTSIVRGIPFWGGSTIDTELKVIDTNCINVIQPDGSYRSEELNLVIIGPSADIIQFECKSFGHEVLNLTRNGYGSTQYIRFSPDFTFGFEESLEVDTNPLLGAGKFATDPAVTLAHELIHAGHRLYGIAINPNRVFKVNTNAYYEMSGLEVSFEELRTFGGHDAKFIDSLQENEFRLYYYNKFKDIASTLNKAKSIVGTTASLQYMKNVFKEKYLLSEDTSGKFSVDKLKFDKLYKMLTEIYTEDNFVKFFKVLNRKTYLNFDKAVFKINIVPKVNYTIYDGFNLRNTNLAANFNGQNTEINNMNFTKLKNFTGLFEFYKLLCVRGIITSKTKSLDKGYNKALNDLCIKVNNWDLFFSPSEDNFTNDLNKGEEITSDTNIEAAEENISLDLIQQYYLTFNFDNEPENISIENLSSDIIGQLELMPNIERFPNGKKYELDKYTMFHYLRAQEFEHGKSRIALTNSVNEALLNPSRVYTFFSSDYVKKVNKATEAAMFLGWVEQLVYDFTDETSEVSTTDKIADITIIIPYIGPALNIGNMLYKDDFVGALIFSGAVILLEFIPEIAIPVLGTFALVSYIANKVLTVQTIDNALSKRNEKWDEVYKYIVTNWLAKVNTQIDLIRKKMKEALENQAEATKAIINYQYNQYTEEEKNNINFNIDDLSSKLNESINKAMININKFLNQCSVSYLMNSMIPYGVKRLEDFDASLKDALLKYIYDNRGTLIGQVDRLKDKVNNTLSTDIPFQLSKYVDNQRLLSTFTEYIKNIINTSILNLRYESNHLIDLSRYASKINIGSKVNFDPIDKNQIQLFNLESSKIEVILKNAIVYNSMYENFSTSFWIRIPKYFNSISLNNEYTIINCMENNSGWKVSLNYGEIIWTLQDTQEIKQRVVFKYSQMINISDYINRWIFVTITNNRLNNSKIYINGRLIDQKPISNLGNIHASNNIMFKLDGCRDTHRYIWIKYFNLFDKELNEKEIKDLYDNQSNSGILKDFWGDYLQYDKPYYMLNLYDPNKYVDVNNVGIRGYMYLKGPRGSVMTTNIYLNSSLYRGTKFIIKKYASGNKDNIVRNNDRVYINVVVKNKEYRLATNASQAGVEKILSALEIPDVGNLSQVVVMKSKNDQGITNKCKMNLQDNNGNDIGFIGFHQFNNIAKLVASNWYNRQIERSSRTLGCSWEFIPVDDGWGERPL

[3] = biological target: Lethal factor (Bacillus anthracis) (UniProt P15917); assay: Lethal factor protease inhibitors, Bacillus anthracis, multiplex microsphere cleavage assay, validation set (AID 588461); conditions: flow cytometry, at 10 µM, hits give high values
Chain of Lethal factor (Bacillus anthracis) (P15917 whole entry, looked up): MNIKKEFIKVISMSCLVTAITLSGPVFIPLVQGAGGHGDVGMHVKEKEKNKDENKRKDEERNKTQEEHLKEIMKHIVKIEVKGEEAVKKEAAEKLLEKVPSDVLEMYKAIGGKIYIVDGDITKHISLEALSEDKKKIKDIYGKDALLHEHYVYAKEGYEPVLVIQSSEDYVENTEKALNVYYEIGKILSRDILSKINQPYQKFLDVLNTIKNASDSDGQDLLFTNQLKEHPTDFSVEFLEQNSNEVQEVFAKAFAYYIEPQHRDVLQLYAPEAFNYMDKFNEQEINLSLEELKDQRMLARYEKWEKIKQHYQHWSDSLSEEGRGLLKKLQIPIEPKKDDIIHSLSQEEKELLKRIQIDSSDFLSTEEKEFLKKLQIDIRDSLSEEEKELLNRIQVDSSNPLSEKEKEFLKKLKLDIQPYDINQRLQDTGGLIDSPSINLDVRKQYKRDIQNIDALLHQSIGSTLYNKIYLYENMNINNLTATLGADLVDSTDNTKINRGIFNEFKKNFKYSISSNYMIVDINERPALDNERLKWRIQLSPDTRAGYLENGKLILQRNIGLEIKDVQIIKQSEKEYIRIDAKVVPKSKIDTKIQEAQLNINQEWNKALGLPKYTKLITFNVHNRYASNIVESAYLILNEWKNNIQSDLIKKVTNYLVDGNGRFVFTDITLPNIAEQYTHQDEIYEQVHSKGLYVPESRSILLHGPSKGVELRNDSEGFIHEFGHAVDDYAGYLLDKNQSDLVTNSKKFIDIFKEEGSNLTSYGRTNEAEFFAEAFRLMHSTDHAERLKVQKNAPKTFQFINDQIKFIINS

Measured: inhibition

CCOc1cc2c3c(c1)C(C)=CC(C)(C)N3C(=O)C2=O
inactive: [1] 1.1% | [2] -2.5% | [3] -4%

CCOC(=O)c1ccc(NC(=S)NCCc2ccccc2F)cc1
inactive: [1] 4.9% | [2] 2.4% | [3] -2.3%

CC1(C)CC(=O)C2=C(C1)c1c(ccc3ccccc13)NC2c1ccco1 (stereo not drawn)
inactive: [1] 1.8% | [2] 1.1% | [3] 3.8%

CC[N+]1(C)CC2CCC(C)(C1)C2(C)C (stereo not drawn)
inactive: [1] 1.1% | [2] -0.5% | [3] 11.8%

Cc1nc(C(=O)Nc2ccccc2Cl)cc2c1[nH]c1ccccc12
inactive: [1] -0.3% | [2] -0.9% | [3] -4.5%

COc1cccc(CN2CCN(C(=O)c3ccc(-c4ccccc4)cc3)CC2)c1
inactive: [1] 3.8% | [2] -0.4% | [3] -3.1%

CC(C)C1CC(CCNCc2ccc(N(C)C)cc2)(c2ccccc2)CCO1 (stereo not drawn)
inactive: [1] -3.7% | [2] -1.8% | [3] -9.1%

O=C(c1ccc(-c2ccccc2)c(F)c1)C1CCCN(C(=O)c2cncs2)C1 (stereo not drawn)
inactive: [1] 0.6% | [2] 0.5% | [3] 1.6%

COc1cc(-c2nnc(-c3cccs3)o2)cc(OC)c1OC
inactive: [1] 1.3% | [2] 1.7% | [3] 4.3%

O=C1c2ccccc2C(=O)N1/N=C/c1ccc(Oc2ccc([N+](=O)[O-])cn2)cc1
inactive: [1] 0.2% | [2] 0.8% | [3] -1.7%

O=C(NC(=S)Nc1nc(-c2ccccc2)cs1)c1ccco1
inactive: [1] 4.3% | [2] -0.2% | [3] -0.3%
